Over roughly 13,000 compounds, “IFI” has its median near 4; the highest 2% begin near 17. Many of the other results were omitted from the sample, so the highest values are more common in it than they were.

The nature of the test: GSK_TCMDC: Inhibition Frequency Index (IFI). The number of non-kinase HTS assays where a compound showed > 50 % inhibition, expressed as a percentage of the number of such assays in which the compound was tested. The test is classed as functional.
`CN(N=Cc1ccccc1)C(=N)NCCCC#Cc1cccc(CN2CCCC2)c1`: the IFI is 4.23%. Then `CC(C)COc1ccc(Cl)cc1Cc1nc(-c2nc3ccc(CN4CCN(C)CC4)cc3[nH]2)co1`, with 5.81%; and `CCOc1cc(CNCCCCCCNCc2cc(OCC)c(OCC)c3ccccc23)c2ccccc2c1OCC`, with 18.8%; and `Cc1cccc2nc(-c3cccc(-c4ccc(NC(=O)C(C)CN(C)C)cc4)c3)[nH]c12` (stereo not drawn), with 5.45%.

In turn, `CC(C)(C)c1ccc(NC(=O)c2ccc(CN3CCCN(Cc4ccc(F)cc4)CC3)cc2)cc1` returned an IFI of 15.6%. Next, `Clc1cccc(Nc2ccc3c(N4CCCCC4)ncnc3n2)c1`: 8.33%. Then `CC(C)COc1ccc(Cl)cc1Cc1ccc(-c2nc3cc(N4CCN(C)CC4)ccc3[nH]2)o1`, with 17.2%. Then `Cc1ccc(CNC(=O)[C@H](CC(C)C)Nc2cc(C)nc(NCC3CCCCC3)n2)cc1`, with 19.1%; and `NC(=O)c1cccc(C(=O)Nc2ccc(-c3cccc(-c4nc5cc(F)ccc5[nH]4)c3)cc2)c1`, with 1.74%; and `CC(C)(C)c1ccc(-c2cc(C(=O)N[C@@H](CO)C(=O)O)on2)cc1.CC(C)(C)c1ccc(-c2nocc2C(=O)N[C@@H](CO)C(=O)O)cc1`, with 0%.

In turn, `CCc1c(CCNCCCCCCNC(C)Cc2ccc3c(c2CC)OCO3)ccc(OC)c1OC` (stereo not drawn) displayed an IFI of 10.7%. Next, `Cc1ccc(NC(=O)Nc2ccccc2F)cc1-c1ccc(C(=O)Nc2ccncc2)cc1`: 26.4%; `COc1ccc2nc(C)cc(NCc3cccc4ccccc34)c2c1`: 1.46%. Regarding `O=C(/C=C/c1ccc(Cl)c(Cl)c1)N1CCN(C(=O)Nc2cccc(C(F)(F)F)c2)CC1`, the IFI came to 24.2%. Compound `NS(=O)(=O)c1cccc(-c2ccc3ncc(N4CCOCC4)nc3c2)c1` returned an IFI of 3.7%. Compound `COc1ccccc1CCCN1C(=O)C(c2ccccc2)(c2ccccc2)N=C1N` showed an IFI of 22.3%. Then `C=CCOC(=O)N1CCC(CNCc2cccc(-c3ccc(-c4nc5ccccc5[nH]4)s3)c2)C1` (stereo not drawn), with 6.73%; and `COc1ccc(CCN(C)CCCN2CCC(NC(=O)c3cccc4c(=O)c5ccccc5[nH]c34)CC2)cc1OC`, with 5.76%; and `CC(CCCCC(=O)Nc1ccc(CC(C)NCCc2cccc(Cl)c2)cc1)NCCc1cccc(Cl)c1` (stereo not drawn), with 4.29%. Then `O=C(CNCC1CCCCC1)Nc1cc(C(F)(F)F)ccc1Cl`, with 4.23%; and `CN(C)CCNCc1cccc(-c2ccc3c(Nc4cc(O)c(Cl)cc4F)ccnc3c2)c1`, with 3.68%. Then `Cc1cccc2nc(-c3cccc(-c4ccc(NC(=O)Nc5cccc(C#N)c5)cc4)c3)[nH]c12`, with 5%; and `CC(NCCc1cccc(Cl)c1)C(O)c1ccc(OCCCCCCOc2ccc(C(O)C(C)NCCc3cccc(Cl)c3)cc2)cc1` (stereo not drawn), with 13%.

In the case of `CCC1CN2CCc3c([nH]c4ccccc34)[C@@H]2C[C@@H]1CC1NCCc2cc(OC)c(OC)cc21` (stereo partly drawn), the IFI turned out to be 8.33%.

For `CN(C)CCCNCc1ccc(-c2ccc(F)c(Cl)c2)o1`, the IFI is 6.94%.

`CN(Cc1cccc(F)c1)C1CCN(c2cc(NC(=O)c3ccc(F)cc3)ccn2)CC1`: the IFI is 0%. For the compound `CC(C)NCc1ccc(OCc2cccc(COc3ccc(CNC(C)C)cc3I)c2)c(I)c1`, the IFI is 17.6%.

Regarding `CC(Oc1cc(-n2cnc3ccc(NC(=O)CCN4CCCCC4)cc32)sc1C(N)=O)c1ccccc1Cl` (stereo not drawn), the IFI was determined as 9.35%. Compound `CC(C)C1=C[C@H]2C[C@]3(C4OCCO4)[C@@H]4CC[C@@H](C)[C@H]4C[C@@]2(COCc2cccc(C#N)c2)[C@]13C(=O)OC(c1ccccc1)c1ccccc1` registered an IFI of 2.33%. Turning to `CS(=O)(=O)CCNCc1nc(-c2ccc3c(Nc4ccc(F)c(O)c4)ccnc3c2)cs1`, the IFI was 3.73%. Then `Cc1cc(N[C@@H](CC(C)C)C(=O)NCc2cccc(F)c2)nc(NCC2CCCCC2)n1`, with 18.6%.

Compound `O=C(Nc1cccc(-c2cccc(-c3nc4cc(C(F)(F)F)ccc4[nH]3)c2)c1)c1cccnc1` showed an IFI of 4.59%.

`NCCNc1ccc([N+](=O)[O-])cc1C(=O)Nc1cccc(C(F)(F)F)c1` showed an IFI of 1.45%. Then `Cc1[nH]c(C)c(-c2ccc(-c3ccc(Cl)cc3)nc2)c(=O)c1Cl`, with 0.92%. Next, `CN(c1ccc(NC(=O)Nc2cccc(Cl)c2)cc1)c1ccnc(N)n1`: 6.9%.

As to `N#Cc1cccc(NC(=O)Nc2ccc(-c3cccc(-c4nc5cc(F)ccc5[nH]4)c3)cc2)c1`, the IFI was 4.04%. `CN(C)Cc1ccc(-c2cccc(Nc3nccc(NCC(O)c4ccccc4)n3)c2)cc1` (stereo not drawn) yielded an IFI of 11.2%. Next, `CC(C)COc1ccc(Cl)cc1Cc1ccc(-c2nc3ccc(F)c(F)c3[nH]2)o1`: 11.3%; `OCC1CCN(Cc2cccc(-c3cccc(-c4nc5cc(C(F)(F)F)ccc5[nH]4)c3)c2)CC1`: 5.83%; `Cc1ccc(Nc2nccc(NCC(O)c3cccc(C)c3)n2)cc1` (stereo not drawn): 18.4%. Next, `Cc1ccc(CNC(=O)[C@H](CCCN)Nc2cc(C)nc(NCC3CCCCC3)n2)cc1`: 4.88%; `Cc1cc(-c2ccc3c(c2)CCN(CCCOc2ccc4c(c2)CCN4C(=O)/C=C/c2ccccc2Cl)CC3)no1`: 10.8%. Next, `CNc1ccc(CNCc2ccc(-c3ccc(-c4nc5cc(C(F)(F)F)ccc5[nH]4)cc3)cc2)cc1`: 14.1%; `Clc1cc(Br)ccc1-c1ccc(CNCC2CCNCC2)o1`: 26.3%.

For `Cc1ccc(NC(=O)Nc2ccccc2)cc1-c1ccc(C(=O)Nc2ccncc2)cc1`, the IFI is 25.7%.

For the compound `COc1cc(CNCCCCCCNCc2cc(OC)c3ccccc3c2OC)c(OC)c2ccccc12`, the IFI was determined as 17.3%. Take `COc1ccc(CCN(C)CCCCc2ccc(NC(=O)c3cccc4c(=O)c5cc(F)ccc5sc34)cc2)cc1OC`: the IFI was determined as 10%. For `CC(C)[C@H](NC(=O)c1c(F)cccc1F)C(=O)Nc1ccc(Cc2nc3ccccc3s2)cc1`, the IFI turned out to be 1.96%. Next, `COc1ccc(CC(Cc2ccc(OC)cc2)NCC(O)c2cccc(Cl)c2)cc1` (stereo not drawn): 4.86%; `Cc1ccc2c(=O)cc(CCc3cccc(F)c3F)n(CC(=O)N(Cc3ccc(-c4ccc(C(F)(F)F)cc4)cc3)C3CCN(C)CC3)c2n1`: 8.51%. Next, `O=S(=O)(Nc1cccc(CCN2CCC(N3CCCCC3)CC2)c1)c1cccc2ccccc12`: 8.06%; `Cc1sc(NC(=O)c2ccc([N+](=O)[O-])cc2Cl)c(C(N)=O)c1C`: 0.75%; `Cc1cnc(Nc2cccc(CCN3CCOCC3)c2)nc1NC(C)C`: 17.2%.

Turning to `Cc1ccc(C)c(NC(=O)Nc2ccc(C)c(-c3ccc(C(=O)Nc4ccncc4)cc3)c2)c1`, the IFI is 14.1%. Then `COc1ccc(CCCCN2C(=O)C(c3ccccc3)(c3ccccc3)N=C2N)cc1`, with 7.69%; and `C=C(C)CSc1nc2c(c(=O)n1CCc1ccccc1)C1(CCCC1)Cc1ccccc1-2`, with 0%; and `Cc1cc(=NN=Cc2ccc(Cl)cc2)c2cccc(C)c2[nH]1`, with 1.45%. In the case of `CN(C)c1cccc2c(S(=O)(=O)Nc3cccc(CCN4CCC(N5CCCCC5)CC4)c3)cccc12`, the IFI was determined as 18%. Next, `c1cc(CN2CCC(CCN3CCCCC3)CC2)cc(-c2cccc(-c3nc4ccccc4[nH]3)c2)c1`: 5.56%; `CC(C)(C)c1ccc(NC(=O)c2ccc(CN3CCCN(Cc4cccc(Cl)c4)CC3)cc2)cc1`: 17.2%; `O=C(NCC1CCN(CCN2CCC(c3cn(CCO)c4ccccc34)CC2)CC1)c1ccc(-c2ccc(C(F)(F)F)cc2)cc1`: 10%. Next, `Cn1ncc2ccc(Nc3nccc(-c4ccc5c(c4)c(N)nn5C)n3)cc21`: 17.8%; `CC(C)COc1ccc(Cl)cc1Cc1ccc(-c2nc3cc(CCN4CCCC4)ccc3[nH]2)o1`: 22.2%. Then `CS(=O)(=O)CCNCc1nc(-c2ccc3c(Nc4ccc(Cl)cc4F)ccnc3c2)cs1`, with 7.69%; and `CCC(CC)CN1C(=O)C(c2ccccc2)(c2ccccc2)N=C1N`, with 3.7%. Take `O=C(Nc1ccc(C(F)(F)F)cc1)c1cc(Br)cnc1NCCCn1ccnc1`: the IFI amounted to 1.67%. Then `O=C(C=Cc1ccc(Cl)c(Cl)c1)NCCCCCN1CCCC(CCCNS(=O)(=O)c2cccc3cccnc23)C1` (stereo not drawn), with 5.8%; and `COc1ccc(N(c2nc(-c3cc(Cl)ccc3Cl)cs2)C2CCNC2)cc1` (stereo not drawn), with 20%; and `O=C(CCc1c[nH]cn1)Nc1ccc(-c2ccc(-c3nc4ccccc4[nH]3)cc2)cc1`, with 3.51%. Next, `CCNc1cc(C(=O)N[C@@H](Cc2ccccc2)[C@H](O)CNC(C)Cc2cccc(Cl)c2)cc(N2CCCCS2(=O)=O)c1` (stereo partly drawn): 4.9%; `CN(Cc1cccc(F)c1)C1CCN(c2cc(NC(=O)c3cccc(F)c3)ccn2)CC1`: 0%. For `Cc1ccc(Nc2nccc(NCC(O)c3ccc(C(F)(F)F)cc3)n2)cc1` (stereo not drawn), the IFI came out at 9.18%. Next, `Cc1ccc(NC(=O)Nc2ccc(Cl)cc2)cc1-c1ccc(C(=O)Nc2ccncc2)cc1`: 21.1%. In turn, `N=C(NCC1CC1c1ccccc1)c1cccc(C(=N)NCC2CC2c2ccccc2)n1` (stereo not drawn) came in with an IFI of 5.65%. The compound `Cc1ccc(C)c(S(=O)(=O)Nc2ccc(Br)cc2C(=O)Nc2cccc(C(F)(F)F)c2)c1` registered an IFI of 21.1%. Next, `Cc1[nH]cnc1CSCCN/C(=N\C#N)NCCCCCCCCN/C(=N/C#N)NCCSCc1nc[nH]c1C`: 1.49%; `CCC(C)(C)c1ccc(S(=O)(=O)Nc2ccc(Cl)c(OCCN3CCCCC3)c2)cc1`: 43.1%; `CCOC(=O)c1nc(-c2cccnc2)[nH]c1NC(=S)NCc1ccccc1`: 3.15%. Then `Cc1cccc2nc(-c3ccc(-c4ccc(CNCc5ccccc5)cc4)s3)[nH]c12`, with 9.62%; and `Cc1ccc2nc(C)n(C3CCN(C(=O)Cc4ccc(F)c(F)c4)CC3)c2c1`, with 0%.

As for `O=C(/C=C/c1ccccc1Cl)Nc1ccc(Br)c(OCCN2CCCCC2)c1`, the IFI amounted to 5.52%. Next, `Cc1cccc2nc(-c3ccc(-c4ccc(CNCc5ccc(CN)cc5)cc4)s3)[nH]c12`: 11.9%; `O=C(Nc1ccc(Br)cc1)c1cc(Br)ccc1NS(=O)(=O)c1cc(C(F)(F)F)cc(C(F)(F)F)c1`: 19.9%. Then `C[C@H]1CN(Cc2ccc(-c3cccc(CNC(=O)c4cccc(C(=O)c5ccc(Cl)c(Cl)c5)c4)c3)s2)CCN1`, with 16.2%; and `Nc1cccc(-c2ccc3ccnc(N)c3c2)c1`, with 5.56%.

`CN/C(=N\O)NCCN(C)C` yielded an IFI of 1.43%. `COc1ccc(O)c(-c2sc(N=C(N)N)nc2-c2ccccc2)c1`: the IFI was 8.09%.

As to `Cc1[nH]c(C)c(-c2ccc(OCCSc3ccncc3)cc2)c(=O)c1Br`, the IFI was found to be 3.7%.

(Values after ChEMBL document CHEMBL1157539, “Thousands of chemical starting points for antimalarial lead identification” (Nature, 2010).)
